Results filed as inconclusive are left out. Values without a mark were called inactive. Calls come from the whole dose curve; as a rule, active = well fitted curve in the direction sought with a large enough effect in the signal ratio in the repeat runs (not every such curve was filed as active); inconclusive = weak or mixed curves, or a change in a side signal; inactive = no such curve, though single readings can be large or run the other way; the % refers to the signal ratio.
Assay: qHTS assay to identify small molecule agonists of the NFkB signaling pathway (AID 1159509)
Settings: NFkB-bla ME-180 cells, beta-lactamase FRET ratio, 5 h; series mostly up to 61 µM; activation: at the top concentration
From the text: National Center for Advancing Translational Sciences [NCATS]
NIH Chemical Genomics Center [NCGC]
U.S. Environmental Protection Agency [EPA]
National Institutes of Environmental Health Sciences [NIEHS]
National Toxicology Program [NTP]
U.S. Food and Drug Administration [FDA]
Transcription factors and their stimulated target gene expression play pivotal roles across many cellular processes including responses to environmental stimuli. Proper regulation of associated pathways is critical to maintain cell health and function. Constitutive activation of transcription factor pathways has been implicated in tumors as it may block cellular functions such as apoptosis and lead to invasion and metastasis. One important transcription factor that stimulates gene expression in response to cytokines, UV radiation, and other stimuli is nuclear factor-kappa B (NFkB). To measure activation of the NFkB pathway, the CellSensor NFkB-bla ME-180 cell line (Life Technologies, Carlsbad, CA) that stably expresses beta-lactamase reporter gene under the regulation of a NF-kB response element was used. This assay allows measurement of the NFkB pathway activity induced by compounds in a ME-180 cell line. This system quantitates NF-kB activity using a FRET-based assay system where beta-lactamase expression disrupts FRET, allowing for fluorescent measurement of activity. This cell line has been used to screen the Tox21 10K compound library and to identify compounds that induce the NFkB pathway activity.
Tox21 Assay Protocol Summary:
NFkB-bla ME-180 cells were dispensed at 2,000 cells/6 uL of assay medium per well into black wall/clear-bottom 1536-well plates using a Multidrop Combi (ThermoFisher Scientific, Waltham, MA) dispenser. After the assay plates were incubated at 37 C and 5% CO2 for an overnight, 23 nL of compounds dissolved in DMSO, positive controls or DMSO only was transferred to the assay plate by a Pintool station (Kalypsys, San Diego, CA). The assay plates were incubated at 37 C and 5% CO2 for 5 hr. One uL of LiveBLAzer B/G FRET substrate (Life Technologies) was added using a Flying Reagent Dispenser (Aurora Discovery, San Diego, CA) and the plates were incubated at room temperature for 1.5 hr. Fluorescence intensity (405 nm excitation, 460 nm and 530 nm emissions) was measured using an Envision plate reader (PerkinElmer, Shelton, CT).
% is set by controls: 0 for no effect and ±100 for the full control effect.

Row | Compound | activation
1 | COc1ccc(-c2ccccc2)cc1NNC(=O)OC(C)C | 0.0645% [at 78.8 µM]
2 | O=C1NCN(c2ccccc2)C12CCN(CCCOc1ccc(F)cc1)CC2 | 2.18%
3 | C=CC(=O)OC | 0.0426% [at 78.8 µM]
4 | CC(c1ccc(O)cc1)(c1ccc(O)cc1)c1ccc(O)cc1 | 5.02%
5 | Nc1ccc([N+](=O)[O-])cc1[N+](=O)[O-] | -0.698%
6 | COc1cc(Cl)c(OC)cc1Cl | -0.118%
7 | [CH3][Sn]([CH3])([Cl])[Cl] | -0.577%
8 | Cn1sc(Cl)cc1=O | -0.673%
9 | NC(=O)CI | 0.327% [at 78.8 µM]
10 | CCBr | -0.0018% [at 78.8 µM]
11 | CC1Sc2c(C(=O)O)c(=O)c3cc(F)c(N4CCNCC4)cc3n21 (stereo not given) | 1.02%
12 | COCC(C)N(C(=O)CCl)c1c(C)csc1C (stereo not given) | -0.67%
13 | CCOS(C)(=O)=O | 0.012% [at 78.8 µM]
14 | COc1cc(CC(C)N)cc2c1OCO2 (stereo not given) | 0.147% [at 78.8 µM]
15 | Clc1ccc(C(OCCN2CCCCC2)c2ccccc2)cc1 (stereo not given) | 2.53%
16 | CCOP(=S)(OCC)Oc1nc(Cl)c(Cl)cc1Cl | 1.06%
17 | Clc1cccc(SC2CCNCC2)n1 | 0.454%
18 | CCC(COC(=O)c1cc(OC)c(OC)c(OC)c1)(c1ccccc1)N(C)C (stereo not given) | 0.0917%
19 | COC1=CC(=O)O[C@@H](CCc2ccccc2)C1 | -0.105% [at 78.8 µM]
20 | C/C=C/C=O | -0.49%

Row | Compound | activation
21 | NNC(=O)c1cccnc1 | -0.141% [at 78.8 µM]
22 | CCCCCCC#N | -0.344%
23 | CCOC(=O)[C@]1(c2ccccc2)Oc2ccccc2[C@@H]1N | 0.72%
24 | CC(=O)[C@H]1CC[C@H]2[C@@H]3CC[C@H]4C[C@](C)(O)CC[C@]4(C)[C@H]3CC[C@]12C | 1.56%
25 | Clc1cccc2ccccc12 | 1.67%
26 | COP(=S)(OC)Oc1cc(Cl)c(I)cc1Cl | 2.94%
27 | NCC(CC(=O)O)c1ccc(Cl)cc1 (stereo not given) | 0.398% [at 0.628 µM]
28 | CCc1ccc(C(=O)NN(C(=O)c2cc(C)cc(C)c2)C(C)(C)C)cc1 | 0.0221%
29 | CN(C)c1ccc(N(C)C)cc1 | 2.73%
30 | CCOC(=O)COc1cc(-c2nn(C)c(OC(F)F)c2Cl)c(F)cc1Cl | -0.627%
31 | NC(=O)C(Cl)(Cl)Cl | -0.514% [at 78.8 µM]
32 | O=C(O)C(F)(F)C(F)(F)C(F)(F)C(F)(F)C(F)(F)C(F)(F)C(F)(F)C(F)(F)C(F)(F)F | 0.0369%
33 | O=C(N[C@H](c1ccccc1)[C@@H]1CN2CCC1CC2)c1c(Cl)ccc(C(F)(F)F)c1Cl | 0.0517% [at 78.8 µM]
34 | CCCCc1c(C)nc(NCC)nc1OS(=O)(=O)N(C)C | -1.12%
35 | O=C(OC1CCCCC1)c1ccccc1C(=O)OC1CCCCC1 | 1.08% [at 78.8 µM]
36 | CO/N=C(/C(=O)OC)c1ccccc1COc1ccccc1C | 0.646%
37 | O=C(NC(=O)c1c(F)cccc1F)Nc1cc(Cl)c(Oc2ncc(C(F)(F)F)cc2Cl)c(Cl)c1 | 1.6%
38 | C=CC(=O)NCNC(=O)C=C | -1.28%
39 | O=[N+]([O-])C(Br)(CO)CO | -0.199%
40 | O=C(O)c1ccccc1C(=O)Nc1cccc2ccccc12 | -0.857%

Source: PubChem BioAssay (Tox21)
